According to PubChem BioAssay (NCI):
Several values for one entry are separate records, joined by “and”; a condition that tells them apart may be missing. Equal entries are not always repeated. About 83,000 compounds went through this panel and 20% of them were active in at least one assay; those are over-represented in the sample as a whole.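 Step 1: grow cells in 96-well plates. Step 2: add test compound at a single concentration. Step 3: incubate 48 h. Step 4: record percent growth.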 Activity calls are given as the source filed them.

System: NCI-H23 lung
Assay: NCI-60 one-dose screen, 48 h (100 = growth as untreated, 0 = no growth, -100 = all killed)
Details: 1 µM
Method: Growth inhibition of the NCI-H23 human Non-Small Cell Lung tumor cell line is measured as a screen for anti-cancer activity. Cells are grown in 96 well plates and exposed to the test compound for 48 hours. Compounds are tested at a single concentration, which is 10^-5 M for most compounds. The reported endpoint is percent growth (GI% or GIPRCNT), where numbers from 0 - 100% represent growth inhibition, and numbers from -100% - 0 represent cell death. For example, a value of 40 represents 60% growth inhibition. A value of 0 means no net growth occurred over the course of the experiment. A value of -40 indicates 40% of cells at the beginning of the experiment died by the end of the experiment. A value of -100 means all cells are dead at the end of the experiment.
NCI-60 Human Tumor Cell Lines Screen was performed using the standard one-dose NCI protocol, which is described in more detail at https://dtp.cancer.gov/discovery_development/nci-60/default.htm.
Compounds with GIPRCNT values below 10 were considered active. Activity score was based on GIPRCNT using the following formula: […]
Score is 0 for GIPRCNT values of 100 or above, 50 for GIPRCNT values of 0, and 100 for GIPRCNT values of -100.

SMILES	growth
CC/C(=C(\c1ccc(O)cc1)c1ccc(OCCN(C)C(=O)CCOCCNC(=O)c2ccc3c(c2)CN([C@@H]2CCC(=O)NC2=O)C3=O)cc1)c1ccccc1	105% (inactive)
CC/C(=C(/c1ccc(O)cc1)c1ccc(OCCN(C)C(=O)CCOCCNC(=O)Cc2ccc3c(c2)CN([C@@H]2CCC(=O)NC2=O)C3=O)cc1)c1ccccc1	98.2% (inactive)

Same assay, conditions: 10 µM

SMILES	growth
CC/C(=C(\c1ccc(O)cc1)c1ccc(OCCN(C)C(=O)CCOCCNC(=O)c2ccc3c(c2)CN([C@@H]2CCC(=O)NC2=O)C3=O)cc1)c1ccccc1	97.2% (inactive)
CC/C(=C(/c1ccc(O)cc1)c1ccc(OCCN(C)C(=O)CCOCCNC(=O)Cc2ccc3c(c2)CN([C@@H]2CCC(=O)NC2=O)C3=O)cc1)c1ccccc1	92.8% (inactive)

Same assay, conditions: 10 µM unless noted

SMILES	growth
O=C(N/N=C/c1ccsc1)c1[nH]c2ccc(Br)cc2c1-c1ccccc1	-78% (active)
NC1(c2ccc(-c3ccc4ncnc(NCc5ccccc5)c4c3)cn2)COC1	108% (inactive) and 105% (inactive)
CCOC(=O)/C(F)=C/C1CC1CCc1ccc(OCC)cc1 (stereo not given)	87.3% (inactive)
O=C1NC(=S)/C(=C/c2cn(-c3ccccc3)nc2-c2ccccc2)S1	12.5% (inactive)
Cc1nn(-c2ccccc2)c2nc(C)n(CC(=O)N/N=C/c3cccc([N+](=O)[O-])c3)c(=O)c12	102% (inactive)
COC(=O)c1cc(C(=O)CBr)n2c1ccc1c3ccccc3ccc12	51.4% (inactive)
Cc1nc2sccn2c1-c1nnc(SCc2ccccc2)o1	86.1% (inactive)
COc1ccc2[nH]c(O)c(N=Nc3nc(-c4ccc(C#N)cc4)cs3)c2c1	55.9% (inactive)
C[C@@H]1CN(c2ccc3ncc(C#Cc4cncc(C(=O)Nc5ccc(CN6CCN(C)CC6)c(C(F)(F)F)c5)c4)n3n2)C[C@@H](C)O1	-87.5% (active)
Cn1cc(-c2cc(N)n3nc(-c4c[nH]c5ccc(Cl)cc45)cc3n2)c2cccnc21	-75.7% (active)
N#CCc1nnc(NC(=O)c2ccc(-n3c(=O)[nH]c4ccccc4c3=O)cc2)s1	93% (inactive)
CCCCCCCCCc1ccc(C(=O)Nc2cc(C)ccc2C(=O)OC)cc1	102% (inactive)
COc1c(F)ccc(C(=O)Nc2ccc3nc(NC(=O)C4CCCN(S(=O)(=O)c5ccc(C(C)(C)C)cc5)C4)sc3c2)c1F (stereo not given)	66.6% (inactive)
COc1ccc(-n2c(NC(=O)N3CCN(C)CC3)c(C#N)c3ccccc32)cc1	33.8% (inactive)
O=C(N/N=C/c1ccc(Br)o1)c1[nH]c2ccc(Br)cc2c1-c1ccccc1	-37% (active)
O=C(Nc1ccc(S(=O)(=O)N2CCCCC2)cc1)C(Cl)Cl	103% (inactive)
Clc1ccc(Nc2nnc(-c3c[nH]c4ccccc34)o2)cc1	77.9% (inactive)
COc1cncc(-c2ccc3ncnc(N4CCc5ccc(Cl)cc54)c3c2)c1	8.73% (active)

SMILES	growth
C/C(=N\Nc1ccc(C(=O)O)cc1)c1cnn(-c2cc(=O)[nH]c3ccc(C)cc23)c1C	106% (inactive)
FC(F)(F)CN1CCN(CCn2c(C(F)(F)F)cc3c(Cl)ncnc32)CC1	16.5% (inactive)
Fc1ccccc1CNc1nc(SCCN2CCOCC2)nc2c1cnn2CC(Cl)c1ccc(Br)cc1 (stereo not given)	45.1% (inactive)
Cc1nn(-c2ccccc2)c2nc(C)n(C(=O)N/N=C/c3ccccc3)c(=O)c12	99.7% (inactive)
c1n[nH]cc1-c1nc2ccc3[nH]ncc3c2c2c1CC1(CCOCC1)CC2	44.2% (inactive)
NS(=O)(=O)c1ccc(Nc2nc(SCC(=O)c3ccc(F)cc3)nc3ccccc23)cc1	41.8% (inactive)
CS(=O)(=O)Nc1cc(-c2ccc3ncnc(Nc4ccc(OCc5cccnc5)c(Cl)c4)c3c2)cnc1Cl	-26.9% (active)
O=C(c1ccc(O)cc1)C1[C@H](c2ccc(Cl)cc2)[C@@H](c2ccccc2)NC12C(=O)Nc1ccccc12 (stereo not given in full)	-41.7% (active)
COc1ccc(-c2cc(C(=O)N=Nc3c(O)[nH]c4ccc(Cl)cc34)c3ccccc3n2)cc1OC	92.2% (inactive)
COc1ccc(NC(=O)CSc2nnc(-c3ccc(-c4nc5ccccc5[nH]4)cc3)o2)cc1	11.9% (inactive)
CC1CCc2c(sc3nc(SCC(=O)c4cccc(Br)c4)n(-c4ccccc4)c(=O)c23)C1 (stereo not given)	11.3% (inactive)
COC(=O)c1cccc(Oc2ccc(NC(=O)Nc3cc(C(F)(F)F)ccc3F)cc2)c1	69.3% (inactive)
O=c1[nH]c2ccccc2cc1CSc1ccccc1Nc1nccc(-c2ccc3c(c2)OCO3)n1	85.5% (inactive)
C[C@@H]1[C@H]2C[C@@H](C[C@H]1NCc1nc3ccccc3n1C1CCCCCC1)C2(C)C	33% (inactive)
COc1ccc2[nH]c(O)c(N=Nc3nc(-c4ccc(Cl)cc4)cs3)c2c1	-33.7% (active)
N/C(=N\c1nc2ccc([N+](=O)[O-])cc2s1)NC(=O)Nc1ccccc1Cl	44.6% (inactive)
O=c1c(-c2nc(-c3ccccc3)c(-c3ccccc3)[nH]2)coc2ccc(F)cc12	60.7% (inactive)
O=C(Nc1ccc(-c2ccc3c(c2)NC(=O)/C3=C\c2ccc[nH]2)cc1)Nc1cccc(Cl)c1	-57.4% (active)
